The source of these data is PubChem BioAssay.

Molecules are shown by their SMILES.

This assay deals with E3 ubiquitin-protein ligase XIAP (Homo sapiens) (UniProt P98170). Nature of the assay: small molecules binding XIAP protein – biophysical, small-molecule microarray, fluorescence 635 nm, primary screen (AID 1181).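 Further: score merges 667 nm emission and signal to noise over triplicate slides.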 As to conditions: higher = more signal.
Sequence of E3 ubiquitin-protein ligase XIAP (Homo sapiens) (P98170 whole entry, looked up): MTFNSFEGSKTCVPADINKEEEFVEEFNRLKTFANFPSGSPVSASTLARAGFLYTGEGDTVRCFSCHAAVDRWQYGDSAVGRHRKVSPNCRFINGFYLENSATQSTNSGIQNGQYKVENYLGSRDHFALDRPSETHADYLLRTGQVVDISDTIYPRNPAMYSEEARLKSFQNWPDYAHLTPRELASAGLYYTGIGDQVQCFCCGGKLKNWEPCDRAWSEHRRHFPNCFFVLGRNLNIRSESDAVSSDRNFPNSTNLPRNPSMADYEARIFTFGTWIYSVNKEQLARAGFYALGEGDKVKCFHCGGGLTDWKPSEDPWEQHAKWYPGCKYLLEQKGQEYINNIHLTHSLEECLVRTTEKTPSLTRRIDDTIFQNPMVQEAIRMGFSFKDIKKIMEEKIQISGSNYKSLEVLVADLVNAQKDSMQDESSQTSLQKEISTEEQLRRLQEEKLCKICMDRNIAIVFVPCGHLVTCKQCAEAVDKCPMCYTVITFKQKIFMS
`CCOC(=O)C[C@H]1[C@H](OC(=O)Cc2ccc3c(c2)OCO3)[C@@H](NC(=O)c2ccc(-c3ccccc3)cc2)c2cc(OCCCO)ccc2N1C(=O)Cc1ccc(OC)cc1` displayed a composite z-score of 0.179.

In the case of `C=CCNC(=O)[C@H]1[C@@H]2C(=O)O[C@@H](c3ccccc3)[C@@H](c3ccccc3)N2[C@@H](c2ccc(O)cc2)[C@]12C(=O)N(C(=O)OCCOC)c1ccc(C#CCNC(N)=O)cc12`, the composite z-score is -0.219.

Compound `NCCCCCNC(=O)[C@@H]1C[C@@H]2C(=O)NCC(=O)N2[C@@H]1c1ccc(O)cc1` yielded a composite z-score of 0.348.

Turning to `C[N+](C)(C)CCCC[C@@H]1NC(=O)[C@@H]2C[C@H](C(=O)NCCCCCN)[C@H](c3cccc(OCCO)c3)N2C1=O`, the composite z-score came out at 0.191.

Compound `COc1cc(CO)cc(I)c1O[C@H]1C=C(C(=O)NCCO)C[C@@H](N(CCN2CCOCC2)C(=O)C2CCOC2)[C@@H]1O` (stereo not given in full) gave a composite z-score of 0.02.

For `[N-]=[N+]=NCc1ccccc1[C@@H]1OC(c2ccc(OCCCO)cc2)=N[C@]1(Cc1ccccc1N=[N+]=[N-])C(=O)N1CCOCC1`, the composite z-score was determined as 0.358.

In the case of `O=C1NCC(=O)N2[C@@H]1C[C@@H](C(=O)O)[C@H]2c1cccc(OCCO)c1`, the composite z-score was determined as 3.93.

`COc1ccc([Si](C)(C)[C@H]2[C@H](CCO)O[C@@]3(C(=O)N(Cc4ccc(N5C(=O)COc6ccccc65)cc4)c4ccccc43)[C@@H]2C)cc1` had a composite z-score of 0.144.

Turning to `O=C1c2ccccc2[C@@]2(Cc3ccccc3N(CCN3CCOCC3)C2=O)[C@H](c2ccc(CO)cc2)N1Cc1ccccc1`, the composite z-score was -0.278.

In turn, `COc1ccc([Si](C)(C)[C@@H]2[C@@H](CC(=O)N3Cc4ccccc4C[C@H]3CO)O[C@]3(C(=O)N(C)c4c(Br)cc(C)cc43)[C@H]2C)cc1` returned a composite z-score of -0.089.

As to `CCOC(=O)C[C@H]1[C@H](OC(=O)Cc2ccc3c(c2)OCO3)[C@@H](NC(=O)c2ccc3ccccc3c2)c2cc(OCCCO)ccc2N1C(=O)c1ccccc1`, the composite z-score is -0.0426.

In turn, `CN1C(=O)C2C=CC(C(O)c3ccccc3)N(Nc3ccccc3)C2C1=O` (stereo not given) gave a composite z-score of 0.0651.

Compound `CC(C)c1ccc(NN2C(C(O)C(c3ccccc3)c3ccccc3)C=CC3C(=O)N(c4ccccc4)C(=O)C32)cc1` (stereo not given) had a composite z-score of -0.0525.

Turning to `C=C(CCCC)C(=O)CC[C@H](OC(=O)c1cccnc1)c1ccccc1OCCO`, the composite z-score amounted to 0.0374.

The compound `CC(C)[C@@H](CO)NC(=O)[C@H]1[C@@H](c2ccccc2)N(c2ccccc2)O[C@@H]1C` gave a composite z-score of -0.0999.

On to `CCOC(=O)[C@H]1CC=C2CC1C(=O)N1CCC[C@@H]1[C@@H]2O[Si](C)(C)C(C)(C)C` (stereo not given in full), for which the composite z-score is -0.167.

`O=C(O)[C@@]1(CCS(=O)(=O)c2ccccc2)COC(c2ccc(OCCCO)cc2)=N1` showed a composite z-score of 0.0767.

The compound `CCOC(=O)[C@H]1C/C=C/C[C@H](C(=O)OCC)C(=O)O[C@H]2[C@@H](OC)O[C@H](CO)[C@@H](OC(=O)Nc3ccc(C#N)cc3)[C@@H]2OC1=O` gave a composite z-score of 0.122.

Consider `COCCOC(=O)N1C(=O)[C@@]2(c3cc(C#CC4=CCCCC4)ccc31)[C@H](C(=O)N1CCc3cc(OC)c(OC)cc3C1)[C@H]1C(=O)O[C@H](c3ccccc3)[C@H](c3ccccc3)N1[C@@H]2c1ccc(OCCO)cc1`, for which the composite z-score was -0.139.

On to `C#CCN(CC=C(C)C)[C@H](CO)c1ccccc1`, for which the composite z-score was -0.165.

Compound `COc1ccc(C(O)C2C=CC3C(=O)N(c4ccccc4)C(=O)C3N2Nc2ccccc2F)cc1OCc1ccccc1` (stereo not given) returned a composite z-score of 0.0158.

Compound `COc1ccc(C(=O)Nc2ccc(CN3C(=O)[C@@]4(O[C@@H](CC(=O)N5CCC[C@H]5CO)[C@H]([Si](C)(C)c5ccc(OC)cc5)[C@H]4C)c4ccccc43)cc2)cc1` yielded a composite z-score of 0.0774.

In turn, `CCOC(=O)C=Cc1cc([N+](=O)[O-])ccc1O` displayed a composite z-score of 0.193.

For the compound `CCOc1cc(C(O)C2C=CC3C(=O)N(c4ccccc4)C(=O)C3N2Nc2ccccc2)ccc1O` (stereo not given), the composite z-score is -0.189.

Consider `CCOC(=O)C[C@H]1[C@H](OC(=O)c2cc3ccccc3oc2=O)[C@@H](NC(=O)Cc2ccc(OC)cc2)c2cc(OCCCO)ccc2N1C(=O)c1ccccc1`, for which the composite z-score was found to be 0.0997.

In the case of `O=C(NCc1ccc(F)cc1)[C@H]1C[C@H]2C(=O)N[C@@H](Cc3ccccc3)C(=O)N2[C@H]1c1ccc(O)cc1`, the composite z-score is -0.224.

Take `O=C(c1ccccc1)N1Cc2ccccc2[C@@H]2OC(c3ccc(OCCCO)cc3)=N[C@]2(Cc2ccccc2)C1=O`: the composite z-score was -0.102.

On to `COc1ccc(C(=O)Nc2ccc(CN3C(=O)[C@@]4(O[C@@H](CCO)[C@H]([Si](C)(C)c5ccc(OC)cc5)[C@H]4C)c4ccccc43)cc2)cc1`, for which the composite z-score was -0.172.

`COc1ccc([Si](C)(C)[C@H]2[C@H](CCn3cc([C@H](O)c4ccccc4)nn3)O[C@@]3(C(=O)N(Cc4cccc(N5CCOC5=O)c4)c4ccccc43)[C@@H]2C)cc1`: the composite z-score is -0.117.

For the compound `CCCC=C(CCC)[C@@H](NS(=O)(=O)c1cccs1)c1ccc(C(=O)OC)cc1`, the composite z-score worked out at 0.0248.

The compound `O=C(NCc1ccccc1)[C@@]1(Cc2ccccc2)N=C(c2ccc(OCCCO)cc2)O[C@H]1c1ccccc1` gave a composite z-score of -0.0563.

The compound `COC(=O)c1c(CC[C@@H](CO)NC(=O)N[C@@H](C)Cn2cc(C3(O)CCCCC3)nn2)oc(C(C)=O)c1C(=O)OC` came in with a composite z-score of -0.039.

On to `O=C1O[C@H](c2ccccc2)[C@H](c2ccccc2)N2[C@H]1[C@@H](C(=O)O)[C@]1(C(=O)Nc3ccc(C#CCCO)cc31)[C@H]2c1ccc(O)cc1`, for which the composite z-score was -0.127.

In the case of `CC(C)C[C@H]1NC(=O)[C@@]23C(=O)N[C@@H](Cc4ccccc4)C2[C@H](C)[C@@]2(C)O[C@H]2C3/C=C/C/C=C\CNC(=O)[C@H](Cc2ccccc2)NC1=O` (stereo not given in full), the composite z-score was found to be 0.0842.

For `COc1ccc(C#Cc2ccc3c(c2)[C@]2(C(=O)N3)[C@H](c3ccccc3OCCO)N3[C@H](c4ccccc4)[C@H](c4ccccc4)OC(=O)[C@H]3[C@@H]2C(=O)O)cc1`, the composite z-score was 0.284.
